Experimental data published in PubChem BioAssay AID1508600 (Functional Genomics Laboratory (NCATS/FGL), 2020).
Hit rate of the full screen: of about 53,000 sequences, about 3,700 (7%) were called active. Shown is part of a subset that was picked to be rich in actives. Unmarked numbers belong to inactive results.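 Rule for the calls: active = gene knockdowns whose robust z-score for IL-1 alpha signal is at least 2 or at most -2, so actives lie on both sides; inactive = the rest.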

assay: Components of the Cytosolic LPS Sensing Pathway: Gene Identification via Genome-wide siRNA Screen; details: RAW264.7 macrophages, IL-1a HTRF, actives lie on both sides, screened at 100 nM (by protocol), cells primed 5 h with Pam3CSK4 first;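 note: robust z of the log signal after scaling to non-targeting control siRNA wells of the plate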
Summary of the method: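 RAW264.7 mouse macrophages reverse-transfected with single siRNAs (100 nM final) for 48h, primed with Pam3CSK4 for 5 hours, then transfected with LipidA for 24 hour. Supernatant IL-1a read by HTRF; values normalized to negative-control median, log-transformed robust z-scores.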

Point of comparison: GGUCUUUGACAGAAUAAAATT against Yipf1, z-score 1.94. Against it:
- GGGCAGGAACAAAAGAAGCTT against Dsc1 — lower, 0.165
- GGUGUCACCAUUUCAGUGGTT against Lbp — lower, 0.703
- GCAUUCAUGUGCUCUGCCCTT against Ifitm6 — lower, -0.952
- GGCAUUGAAUUAAAGAUACTT against Myct1 — lower, -1.06
- GCAUCACGGAUUCGAAUUGTT against Dgkz — lower, -1.25
- GGAAGACAUAAUAAUAGAGTT against Rad17 — lower, -1.39
- CCUACAAGAACGAAGAUUUTT against Pla2g4d — lower, -1.67
- CCACCUACGUCAACACUAATT against Kcnh6 — lower, -1.8
- CCAGAUGUUGGAUAAAACGTT against Fbxw10 — lower, -0.333
- GGAAAUUUCAGUCGAACAGTT against Arhgap31 — lower, 0.333
- GGCAUCCACCCUAAGGUCATT against Keap1 — lower, 1.03
- GGCCUCCAAAUGAACAGCATT against Trmt61a — lower, -0.365
- GCUGUACGUAGAUUCCAGATT against Mmp21 — lower, 1.48
- GGAGAAACAUCAAUUGCACTT against Thbs2 — lower, -0.0207
- GCUUGAUGACUCUAAACCUTT against Runx2 — lower, 1.29
- GCCUCUAUCUGUACUCUGGTT against Pdk2 — lower, -0.944
- GCACAAAUCUGGUAAGUCATT against Gtf2h1 — lower, 0.474
- GCAACAUAUGGUAUACUGUTT against Mdm4 — lower, 1.41
- CCAUGAAAAACUUAGUGUGTT against Trim37 — lower, 0.682
- CCUUGGGACUGACUGUAAGTT against Ptrh2 — lower, -0.887
- GGUCUUAUUUUGAAGUGUUTT against Cybb — lower, 0.013
- GCGAUCAAAAAAGUUGCCUTT against Arhgap44 — lower, -0.387
- GCUACAAGUGUUGCCUGAATT against Slit1 — lower, 1.21
- GGUGCAGAGAAGAACAAGATT against Inpp1 — lower, -0.993
- CCACAGGGAGACAUGAUAUTT against Coprs — lower, -0.292
- GUGAUGUCACUAAUGCCAATT against Cd99 — lower, 0.628
- GGAUAGACAGAAAUUCUCATT against Flot1 — lower, 1.43
- GGAAAACUACUGGAACUGGTT against Irgm1 — lower, 0.415
- GGUGAUCAUGCUAACCUUUTT against Pcolce — lower, 0.436
- GGUGUAACUGGGCUGCAUGTT against Avpi1 — lower, 0.269
- GCUGAUGGUAAAUUCACAGTT against Serpinb3c — lower, -1.01
- GCAUGUGUACCAUUUACCUTT against Prdx1 — lower, 1.87
- GGAUGCCCUUGUCACAAAGTT against Fbl — lower, 0.154
- GGAACACUGUAUCUUACGGTT against Mtmr6 — lower, 0.599
- GGAGAAGGUGACUUAAUAGTT against 9430077A04Rik — lower, 0.76
- GGAGAUCACCUACGACAUGTT against Lgals8 — lower, 0.446
- GGUCAUCUCAGUACUACAATT against Dgat2 — lower, 0.251
- GGCAAGAAAAACACUUUAUTT against Parp3 — lower, 1.85
- GGCAUUGGAAGAUGCACAGTT against Scp2 — lower, 0.431
- GGUUAUAGCAUCCUUAACUTT against Tmem208 — lower, 1.06
- GGUGAAGUCUUACCUAUACTT against Aacs — lower, -0.598
- GACCUUGGUUAUUCUACAGTT against Olfr1087 — lower, -1.14
- GGUGUGUUUUGUAUUGAUUTT against Olfr843 — lower, 0.482
- GGUCUCCAUAAGUGUCAGCTT against Cntfr — lower, -0.407
- GGUGUCUCUGAAGAUUGAATT against Cdc6 — lower, 0.345
- GGAUUAGGAUCAGCAGGAUTT against Accs — lower, 1.01
- GGAGAUAAUCCUUGUCACGTT against Whamm — lower, 0.592
- CCCUUAAAGGGUAGCAUUUTT against Ncan — lower, 0.837
- GUGGUCUUUAUCGGCAUGATT against Slc35c1 — lower, 0.287
- GCUCUUGUAAAUUUGUGAATT against Usp10 — lower, -0.331
- GCAGUGCUCUUUAGCAUAATT against Zfp689 — lower, 1.01
- GCAUAAAAAACGAAUAGAGTT against Smc1b — lower, -0.432
- GCAAGUCCUAGUGUCCUGATT against N6amt1 — lower, -0.213
- GGAAAUGCUGCCAUUGUUATT against Aldh3a2 — lower, 0.333
- GCAAGCGAUGGCACAUAGATT against Ap1g2 — lower, 1.03
- GGUUACGAAGAUUAAUGUGTT against Crk — lower, 1.27

For GGCUGUCUUCUGAUCAAUUTT against Adamts3, the z-score was 2.42 (active).
With CCAACAUCGAGCUAGCCACTT against Psma5 the z-score was -2.28 (active).
With GGAUUGAGUGACGACUGACTT against Nova2 the z-score was 2.25 (active).
In the case of CCCAAUUAGGCUAUGCUAATT against Amfr, the z-score is reported as 2.27 (active).
In the case of GGAGUGUUUGAGAAAUACCTT against Pnpla7, the z-score is reported as 3.32 (active).
For GGAGUGGGAGAAGAUGGAATT against Mbd4, the z-score was 2.17 (active).
In the case of GGAGGCAGAUGCUGGAAUCTT against Defb3, the z-score is reported as 4.19 (active).
In the case of GGCAAUUCUUAACCUGUCCTT against Tacc1, the z-score is reported as -2.75 (active).
For GGAAGGAGGACAGAGGAAUTT against Tmem19, the z-score was 2.34 (active).
With GGCAACAGUGCAUUCAAGUTT against Nptx2 the z-score was 3.39 (active).
In the case of GGAUCUUGAUCCACAUCUCTT against Padi6, the z-score is reported as -2.47 (active).
For GGAACAAAGACAUUGCUUUTT against Sf3a3, the z-score was -2.77 (active).
